# Assay results from the supplement of paper PMC8728848.
# This excerpt belongs to a sample that is enriched for the strongest signals.
# B1: MIG/CXCL9 (Homo sapiens) (protein)
# chain: TPVVRKGRCSCISTNQGTIHLQSLKDLKQFAPSPSCEKIEIIIATLKNGVQTCLNPDSADVKELIKKTEKQVSQKKKQKNGKKHQKKKVLKVRKSQRSRQKKTT
# Legend:
# Experiment in all cases: glycan array binding signal (z-score within array); higher = stronger binding
# Settings in all cases: glycan notation: IUPAC condensed, linker removed
# [1] = biological target: Fuc(a1-2)Gal(b1-3)GalNAc
# Outline: (§1)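 Negative Z-scores can be read as non-binding. The Z-score is calculated within each array and then averaged across arrays of one protein sequence at different concentrations or buffers and across linkers. Arrays, 3228 in all, were curated from the Consortium for Functional Glycomics database and kept only where the protein sequence was available.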
# [2] = biological target: Fuc(a1-2)Gal(b1-3)GalNAc(b1-4)[Neu5Ac(a2-3)]Gal(b1-4)Glc
# Outline: as §1
# [3] = biological target: Fuc(a1-2)Gal(b1-4)[Fuc(a1-3)]GlcNAc
# Outline: as §1
# [4] = biological target: Fuc(a1-2)Gal(b1-4)[Fuc(a1-3)]GlcNAc(b1-3)Gal(b1-4)[Fuc(a1-3)]GlcNAc
# Outline: as §1
# [5] = biological target: Fuc(a1-2)Gal(b1-4)[Fuc(a1-3)]GlcNAc(b1-3)Gal(b1-4)[Fuc(a1-3)]GlcNAc(b1-3)Gal(b1-4)[Fuc(a1-3)]GlcNAc
# Outline: as §1
# [6] = biological target: Fuc(b1-3)GlcNAc
# Outline: as §1
# [7] = biological target: Gal(a1-3)Gal
# Outline: as §1
# [8] = biological target: Gal(b1-4)Glc6S
# Outline: as §1
# [9] = biological target: Gal3S(b1-4)GlcNAc6S
# Outline: as §1
# [10] = biological target: Gal3S6S(b1-4)GlcNAc
# Outline: as §1
# [11] = biological target: Gal3S6S(b1-4)GlcNAc6S
# Outline: as §1
# [12] = biological target: Gal6S(b1-4)Glc6S
# Outline: as §1
# [13] = biological target: GalNAc(a1-3)GalNAc
# Outline: as §1
# [14] = biological target: GalNAc(b1-4)GlcNAc
# Outline: as §1
# [15] = biological target: Neu5Ac(a2-3)Gal(b1-3)GlcNAc
# Outline: as §1
# [16] = biological target: Neu5Ac(a2-3)GalNAc
# Outline: as §1
# [17] = biological target: Neu5Gc(a2-3)Gal(b1-4)[Fuc(a1-3)]GlcNAc
# Outline: as §1
binder,measurement,setting,value
B1,glycan array binding signal (z-score),[1],-0.29
same,glycan array binding signal (z-score),[2],-0.193
same,glycan array binding signal (z-score),[3],-0.26
same,glycan array binding signal (z-score),[4],-0.383
same,glycan array binding signal (z-score),[5],-0.37
same,glycan array binding signal (z-score),[6],-0.209
same,glycan array binding signal (z-score),[7],-0.114
same,glycan array binding signal (z-score),[8],0.015
same,glycan array binding signal (z-score),[9],2.28
same,glycan array binding signal (z-score),[10],2.35
same,glycan array binding signal (z-score),[11],5.28
same,glycan array binding signal (z-score),[12],2.35
same,glycan array binding signal (z-score),[13],0.274
same,glycan array binding signal (z-score),[14],-0.358
same,glycan array binding signal (z-score),[15],-0.037
same,glycan array binding signal (z-score),[16],-0.254
same,glycan array binding signal (z-score),[17],-0.288
